mTORC1 inh: Acumen qHTS Assay for Inhibitors of the mTORC1 Signaling Pathway in MEF (Tsc2-/-, p53-/-) Cells: Sytravon; Tsc2-/- p53-/- MEF, phospho-rpS6 immunofluorescence/PI, 24 h; Potency, µM (series often up to 38.3 µM), inactives show at the top dose activity change, negative = inhibition, most hits filed as inhibitors; hit rate 0.78% among 44,000; AID 493208, 2011;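 note: plate controls were DMSO for no effect and rapamycin for full effect; nearly all actives have a fitted effect of over 50% in size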
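Readout is phospho-S6 Alexa 488 signal normalized to PI per well, reported as % active cells with thresholds set from rapamycin (7.5 nM) and DMSO controls. Cells: Tsc2-/-, p53-/- MEFs, 24 hrs compound at 37 C; PI cell number serves as viability.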
p53null 32C kill: qHTS Screen for Compounds that Selectively Target Cancer Cells with p53 Mutations: Cytotoxicity of p53 Null Cells at the Permissive Temperature. H1299-neo p53 null cells, ATP luminescence, 24 h, 32C. Potency, µM (top dose mostly 46.1 µM), for inactives: at the highest dose activity change, negative = cytotoxicity, hits mostly cytotoxic. hit rate 0.62% among 55,000. AID 903, 2007;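 note: 0% = DMSO only and -100% = full killing by 100 µM tamoxifen; nearly all actives have a fitted effect of over 55% in size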
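Luminescent ATP readout gave cell viability of p53-null H1299-neo cells after a 24 h compound exposure at the permissive 32C. Titrations ran up to 46 uM, and AC50s were fitted with the standard Hill equation.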
PMP22 txn: Cell-based coincidence reporter assay to measure PMP22 gene transcription in S16 Pmp22-F2sN cells - Primary screen. S16 Pmp22-F2sN Schwann cells, FLuc/NLuc coincidence luminescence, 24 h. Potency, µM (highest dose often 57.5 µM), inactives show at the top dose activity change, negative = inhibition, actives largely listed as inhibitors. hit rate 2% among 43,000. AID 1508649, 2021; active = clear falling dose curves in both reporters; inconclusive = both reporters move, but less clearly or upward; inactive = either reporter flat; the % is the NLuc reporter signal
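Transcriptional readout in edited S16(c9) cells: two luciferases reported from the Pmp22 locus, measured in turn after 24 h compound incubation.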
S16 viability: Cell viability qHTS assay in S16 Pmp22-F2sN cells; S16 Pmp22-F2sN Schwann cells (luciferase reporters placed in the Pmp22 gene) viability, CellTiter-Glo, 24 h; Potency, µM (top dose mostly 57.5 µM), for inactives: top-dose activity change, negative = cytotoxicity, usual class: cytotoxic; hit rate 0.48% among 43,000; note: nearly all actives have a fitted effect of over 65% in size
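Rat S16 Schwann reporter line, 24 h treatment with library compounds delivered at 23 nL per well. Cell viability by CellTiter-Glo luminescence.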
p53null 39C kill: qHTS Screen for Compounds that Selectively Target Cancer Cells with p53 Mutations: Cytotoxicity of p53 Null Cells at the Nonpermissive Temperature; AID 904, 2007; hit rate 0.97% among 55,000; Potency, µM (doses to about 46.1 µM), for inactives: at the top dose activity, negative = cell killing, actives largely listed as cytotoxic; H1299 p53-null (neo) cells, 39C, ATPlite viability, 24 h;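 note: 0% = DMSO only and -100% = full killing by 100 µM tamoxifen; nearly all actives have a fitted effect of over 50% in size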
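Temperature-shift cytotoxicity format: compound titrations on p53-null or A138V-expressing H1299 cells held 24 hr at 39C, cell ATP then measured, AC50 from Hill model.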
OvCa metastasis: Primary qHTS assay for Inhibitors of ovarian cancer metastasis using an organotypic tumor microenvironment (TME) model. Potency, µM (top dose mostly 45.8 µM), for the others: top-dose activity change, negative = inhibition, hits mostly inhibitors. hit rate 0.1% among 46,000. SKOV3ip1-GFP adhesion/invasion on 3D omental model, fluorescence;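 note: plate controls were DMSO wells for no effect and tomatine positive control wells for full effect; nearly all actives have a fitted effect of over 65% in size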
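A 3D layer of primary human omental fibroblasts, mesothelial cells, fibronectin and collagen I, grown 48 hr, received SKOV3ip1-GFP cells in serum-free medium plus compounds at 0.36-46 umol/L. After 2 hr RT and 16 hr 37 C, fixed adherent GFP cells were counted; normalized to DMSO and tomatine.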
* hit, by the source's call; i = inactive; ? = inconclusive; / = no result shown; [ ] = another dose, or the depositor's remark. The list is not random: actives were taken first. Their share in the collection is about 3%. Unless noted, calls come from the whole dose curve; as a rule, active = well fitted curve in the direction sought with a large enough effect; inconclusive = small, poorly fitted or top-dose-only effect, or another doubt; inactive = no such curve, though single readings can be large; an effect the other way counts as inactive or inconclusive. Unless noted, % is set by controls: 0 for no effect and ±100 for the full control effect; potency is the fitted concentration of half-maximal effect.

SMILES	mTORC1 inh	p53null 32C kill	PMP22 txn	S16 viability	p53null 39C kill	OvCa metastasis
CC(O)(C#Cc1ccc2c(c1)N(c1nc(N)ncc1Cl)CC2)c1nccs1 (centres undefined)	/	/	/	/	/	15.9%
CN1CC[C@@H](c2c(O)cc(O)c3c(=O)cc(-c4ccccc4Cl)oc23)[C@@H](O)C1	/	/	/	/	/	16.9%
CN(C)CCN(Cc1ccco1)C(=O)c1oc2ccccc2c1NC(=O)c1cccc(F)c1	?	5.4%	?	?	12.6µM*	?
Cc1cc(-c2ccc(CC(=O)Nc3ccc(-c4cccnc4)cc3)cc2)ccn1	/	/	/	/	/	-11.8%
CCS(=O)(=O)c1oc(-c2ccc(F)cc2)nc1S(=O)(=O)c1ccccc1	0.131µM*	?	2.51µM*	3.16µM*	27.8%	-7.7%
CCOc1ccc(NC(=O)CSc2oc(-c3ccc(C)cc3)nc2S(=O)(=O)c2ccc(C)cc2)cc1	0.0%	12.6µM*	?	22.4µM*	12.6µM*	-0.9%
CCC[C@H](NC(=O)C(C#N)=Cc1cccc(Br)n1)c1ccccc1	/	/	/	/	/	11.8µM*
Cc1cccc(NC(=O)Cn2c(/C=C/c3ccccc3)nc3ccccc32)c1	/	/	/	/	0.1%[1.84 µM]	/
Cc1ccc(CSc2nc3cccnc3n2Cc2ccc(C(=O)NC3CCCCC3)cc2)cc1	-7.5%	12.6µM*	?	-2.7%	11.2µM*	?
Cc1cccc(-c2nnc(SCC(=O)Nc3ccc(C)c(C)c3)o2)c1	-10.0%	-10.4%	-25.5%	0.2%	-6.5%	1.8%
CCOc1ccc(Cn2c(CNS(=O)(=O)c3cccc(Cl)c3)nc3cccnc32)cc1	-0.1%	-2.8%	-15.8%	6.3%	14.2%	-6.0%
CCCN(CCC)CCCNC(=O)c1cnn(-c2ccc(F)cc2)c1-n1cccc1	-6.9%	5.1%	-22.7%	-3.8%	-14.2%	-13.5%
COc1ccc(-c2nc3ccccc3n2Cc2ccc(Cl)cc2)cc1	-5.0%	55.9%	-18.5%	17.6%	3.98µM*	1.3%
CC1=C(c2ccc(Cl)cc2)S(=O)(=O)NC1=NCc1ccc(C)cc1	3.5%	-7.7%	1.9%	17.9%	-0.9%	-5.9%
CN(c1ccccc1)C(CNS(=O)(=O)c1ccccc1)c1ccccc1 (centres undefined)	-11.7%	39.0%	?	-1.2%	?	-7.0%
Cc1ccc(C(=O)Nc2nnc(SCC(=O)N3CCCc4ccccc43)s2)cc1	/	1.26µM*	/	/	/	/
Nc1nc(=O)n([C@H]2CSC(CO)O2)cc1F (some centres undefined)	/	/	/	/	/	3.7%
Cn1cc(S(=O)(=O)CC(=O)Nc2ccc3c(c2)OCCO3)c2ccccc21	/	?	/	/	28.2µM*	/
Cc1ccc(OC(=O)c2cc(-c3ccc4c(c3)OCCO4)on2)c(C)c1	-1.2%	20µM*	11.4%	1.9%	31.6µM*	-11.3%
COc1ccc(C(=O)Nc2nc3c(s2)Cc2c(Br)ccc(OC)c2-3)cc1OC	-2.2%	-5.3%	?	?	-14.5%	1.0%
O=S(=O)(c1ccccc1)c1nc(-c2ccc(F)cc2)oc1N1CCCCCC1	2.5%	17.0%	?	?	19.9%	0.3%
CCOc1ccc(NC(=O)CSc2oc(-c3cccs3)nc2S(=O)(=O)c2ccc(Cl)cc2)cc1	-1.6%	-10.1%	?	?	?	-6.5%
CCOC(=O)c1cccc(NS(=O)(=O)c2ccc(-c3cnc(C4CC4)o3)cc2)c1	-18.1%	-5.8%	10.6µM*	?	1.3%	i
O=c1ccn([C@@H]2O[C@H](CO)[C@H](O)[C@@H]2F)c(=O)[nH]1	/	/	/	/	/	2.3%
COc1cc(NC(=O)CCS(=O)(=O)c2nc(-c3cccs3)cc(C(F)(F)F)n2)cc(OC)c1OC	?	25.1%	?	?	8.0%	?
SMILES	mTORC1 inh	p53null 32C kill	PMP22 txn	S16 viability	p53null 39C kill	OvCa metastasis
CCOc1ccc(-c2nc3ccccc3c(=O)o2)cc1	4.5%	3.98µM*	-14.9%	2.2%	6.31µM*	4.7%
CCOC(=O)N1CCN(Cc2nc3cc(NC(=O)CC(C)C)ccc3n2C(C)C)CC1	?	7.0%	?	-17.8%	?	-0.6%
CCCCCCCCCCCCCCCC(=O)O[C@H]1[C@@H](O)[C@@H](O)[C@@H]([C@H](NC(=O)[C@@H]2C[C@@H](CCC)CN2C)[C@H](C)Cl)O[C@@H]1SC	/	/	/	/	/	2.5%
CCC(=C(c1ccc(O)cc1)c1ccc(OCCNC)cc1)c1ccccc1	/	/	/	/	/	-4.7%
CCCN(CCC)CCCNC(=O)c1cc2c(-c3ccc(Cl)cc3)nn(C)c2s1	13.1µM*	2.8%	?	?	15.8µM*	?
COC(=O)c1c(SCC(=O)Nc2cccc(Cl)c2C)[nH]c2ccccc2c1=O	0.0%	-14.6%	-71.8%	-6.8%	10µM*	i
CNC(=O)c1ccc(N2C(=S)N(c3cnc(C#N)c(C(F)(F)F)c3)C(=O)C23CCC3)cc1F	/	/	/	/	/	-6.1%
COc1ccc(C2=N[C@H](c3ccc(Cl)cc3)[C@H](c3ccc(Cl)cc3)N2C(=O)N2CCNC(=O)C2)c(OC(C)C)c1	/	/	/	/	/	24.8%
CC1=Nc2cc(C(=O)N3CCCCC3)ccc2Sc2ccc(C)cc21	-4.0%	11.3%	-25.8%	12.9%	-3.9%	i
O=S(=O)(c1ccccc1)n1nc(-c2ccc(Cl)cc2)nc1NCc1ccccc1	14.7µM*	19.3%	?	?	8.1%	i
Cc1ccc(Cl)cc1N1CCN(CCCNc2ncnc3onc(-c4ccc(F)cc4)c23)CC1	-1.2%	-0.7%	17.9µM*	?	-0.9%	-4.2%
O=C(/C=C/c1cn(CC(O)CN2CCCCCC2)c2ccccc12)c1ccc(Br)cc1 (centres undefined)	?	0.5%	?	-9.2%	15.8µM*	-4.7%
CCCN(C(=O)c1cc2c(s1)-c1ccccc1SC2)c1ccccc1F	1.8%	8.9%	?	-5.1%	20µM*	-26.0%
O=S(=O)(NCC(c1ccco1)S(=O)(=O)c1cccs1)c1ccccc1 (centres undefined)	-15.8%	3.8%	?	31.6µM*	34.0%	i
CN(Cc1ccccc1)C(=O)c1cccc(NC(=O)c2nsc3ccccc23)c1	-1.1%	?	?	-26.5%	14.1µM*	-16.9%
Cc1cc(N2CCCCC2)nc2ccc(NC(=O)c3ccc(F)cc3)cc12	-0.4%	/	-51.7%	-8.5%	/	-9.3%
